# Assay outcomes as filed in PubChem BioAssay.
# The list is not random: actives were taken first. Their share in the collection is about 7.6%.
# RORgamma inh: ROR gamma (mouse) transcription inhibition. P51450. Drosophila S2 Gal4-RORgamma UAS-luciferase reporter, 20 h. Potency, µM (doses to about 53.6 µM), inactives show top-dose activity change, negative = inhibition, most hits filed as inhibitors. 310,000 tested, 5.4% active. AID 2551; note: potency is the fitted concentration of half-maximal effect; % is set by controls: 0 for no effect and ±100 for the full control effect; nearly all actives have a fitted effect of over 60% in size
# Target sequence (P51450 whole entry, looked up, the tested form may be a part): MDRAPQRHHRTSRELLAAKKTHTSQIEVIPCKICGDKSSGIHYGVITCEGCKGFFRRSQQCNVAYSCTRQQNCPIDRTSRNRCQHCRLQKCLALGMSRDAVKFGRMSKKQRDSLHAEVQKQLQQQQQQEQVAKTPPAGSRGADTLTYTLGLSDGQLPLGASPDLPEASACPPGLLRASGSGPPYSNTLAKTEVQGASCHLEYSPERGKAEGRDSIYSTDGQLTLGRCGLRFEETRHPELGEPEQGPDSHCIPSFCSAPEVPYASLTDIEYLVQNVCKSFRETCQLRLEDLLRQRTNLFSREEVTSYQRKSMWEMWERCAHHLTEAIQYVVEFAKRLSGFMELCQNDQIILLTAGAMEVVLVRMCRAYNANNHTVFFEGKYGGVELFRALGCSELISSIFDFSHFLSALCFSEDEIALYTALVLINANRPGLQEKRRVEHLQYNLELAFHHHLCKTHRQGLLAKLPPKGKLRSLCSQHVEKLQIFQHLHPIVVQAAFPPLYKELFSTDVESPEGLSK
#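 Schneider cells (Drosophila), stable Gal4 DBD–ROR gamma + UAS-luc; 1 hr cmpd preincubation; Cu2+ induction 700 uM final; 20 hr ambient; luminescence.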
# BRCA1 expr act: activators of BRCA1 expression; Potency, µM (top dose mostly 46.1 µM), inactives show at the top dose activation, hits mostly activators; 380,000 tested, 1.1% active; MCF7-BRCA1-FFLuc reporter, luminescence, 48 h; response scale: scaled: vehicle 0%, 10 µM genistein 100%; note: potency is the fitted concentration of half-maximal effect; nearly all actives have a fitted effect of over 80% in size
#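 MCF7 cells carrying a BRCA1-firefly luciferase reporter (2000 cells/well, phenol-red free MEM) were attached for 2 h at 37 °C, then given compounds for 48 h. Luminescence was read 15 min after luciferase reagent; activity normalized to genistein (10 microM) and DMSO.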
# p53 reactivation: mutant p53 re-activation in reporter cells | H1299 p53-A138V BP100-luciferase reporter, luminescence, 24 h | 320,000 tested, 0.063% active | Potency, µM (top dose mostly 92.2 µM), without a hit: top-dose activity change, positive = activation, usual class: activators; note: potency is the fitted concentration of half-maximal effect; % of control where 0% means no effect; nearly all actives have a fitted effect of over 45% in size
#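 H1299 (p53-null), stable ts p53-A138V + BP100-Luc; 1000 cells/well, Opti-MEM/10% FBS; cpd 4 pt, 1:5; 24 h, 37 deg C, 5% CO2; detection reagent 10 min RT; luminescence.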
# Giardia kill: kills Giardia lamblia; Giardia lamblia trophozoite viability; activity change, % at 7.66 µM, hits read low; 340,000 tested, 0.15% active; in the data active = activity change below about -80%; inconclusive = between about -30% and that limit;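 note: parasites exposed to compound for two days anaerobically before the ATP read; % is set by controls: 0 for no effect and ±100 for the full control effect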
#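 Luminescence from cellular ATP indicates surviving trophozoites (100 cells/well) following 48 hrs anaerobic compound treatment at 37 deg C; signal develops 15-30 min at room temperature.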
# ELG1 repair inh: ELG1-dependent DNA repair inhibition; 330,000 tested, 2.3% active; HEK293T ELG1-luciferase reporter, luminescence, 16 h; DNA damage induced by 5-fluorouridine; AID 504467; Potency, µM (highest dose often 46.1 µM), for inactives: at the highest dose activity change, negative = inhibition, most hits filed as inhibitors; note: potency is the fitted concentration of half-maximal effect; % is set by controls: 0 for no effect and ±100 for the full control effect; nearly all actives have a fitted effect of over 55% in size
#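 Step one: seed 2,000 cells per well. Step two: pin-transfer compound or DMSO alongside 5-fluorouridine. Step three: incubate 16 hr, 37 °C, 5% CO2. Step four: add ONE-Glo, wait 30 min, read luminescence.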
# VP16 counter: inhibits Gal4-VP16 luciferase reporter, ROR gamma counter-screen | AID 2546 | Drosophila S2 Gal4-VP16 UAS-luciferase, luminescence, 20 h | 310,000 tested, 3.5% active | Potency, µM (titrated, usually from 53.6 µM), for the others: at the highest dose activity, negative = inhibition, most hits filed as inhibitors;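 note: Gal4-VP16 expression switched on by copper sulfate through the metallothionein promoter; potency is the fitted concentration of half-maximal effect; % is set by controls: 0 for no effect and ±100 for the full control effect; nearly all actives have a fitted effect of over 50% in size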
# An asterisk follows results filed as active; u = inconclusive; x = no result given; [ ] = remark or other dose. Unless noted, calls come from the whole dose curve; as a rule, active = well fitted curve in the direction sought with a large enough effect; inconclusive = small, poorly fitted or top-dose-only effect, or another doubt; inactive = no such curve, though single readings can be large; an effect the other way counts as inactive or inconclusive.
SMILES,RORgamma inh,BRCA1 expr act,p53 reactivation,Giardia kill,ELG1 repair inh,VP16 counter
CC(=O)N1CCc2cc(S(=O)(=O)NC(C(=O)Nc3nc(C)cs3)C(C)C)ccc21 (configuration not stated),-9.7%,-6.0%,-2.0%,-6.1,7.2%,0.1%
S=c1nc(-c2ccccc2)[nH]n1-c1ccccc1,7.94µM*,-6.1%,1.1%,-2.3,25.6%,11.2µM*
CC(Sc1nnc2ccccn12)C(=O)Nc1ccc2c(c1)OCCO2 (configuration not stated),15.6%,31.3%,13.2%,8.3,u,19.8%
CN(C)CCNCCCOc1ccccc1-c1ccccc1,-39.9%,x,-5.6%,x,-2.7%,1.9%
O=C(NCc1cc([N+](=O)[O-])ccc1O)c1cc(-c2ccncc2)nc2ccccc12,14.1µM*,-21.2%,0.6%,-0.5,-17.3%,8.91µM*
Nc1cccc(-c2nc3ccc(N)cc3s2)c1,3.55µM*,u,-2.0%,u,u,u
Cc1cc(C)nc(SCc2nnc(SCC(=O)Nc3ccc(Cl)c(C(F)(F)F)c3)o2)n1,21.4%,12.2%,-1.6%,-4.5,-17.9%,-1.3%
COc1ccccc1OCCNC(=O)c1ccc2c(c1)OCCO2,x,u,24.3%,-16.2,u,x
CCn1cc(C(=O)O)c(=O)c2cnc(N3CCN(C(=S)Nc4ccc(F)cc4)CC3)nc21,24.1%,7.2%,5.8%,-3.2,-0.5%,-9.2%
COc1cc(/C=C2/CCC/C(=C\c3cc(O)c(OC)c(Cl)c3)C2=O)cc(Cl)c1O,u,-87.5%,-9.4%,1.2,14.6µM*,u
Cc1cc(C(=O)CSc2n[nH]c(N)n2)c(C)n1-c1cccc(F)c1,u,12.6µM*,21.9%,-1.7,u,2.5%
C/C(=N\NC(=O)c1cccc(C)c1)c1ccc(N2CCOCC2)cc1,u,8.0%,4.9%,-4.6,u,4.0%
CCOc1ccc(NC(=O)N2CCc3ccccc3C2)cc1,3.3%,58.7%,20.4%,-14.1,u,17.1%
CCOC(=O)C(CC(=O)O)N1CCCCC1 (configuration not stated),-2.9%,-10.6%,-1.3%,3.3,-4.8%,-2.4%
COc1ccc2oc(=O)c(-c3nnc(N)s3)cc2c1,-22.2%,14.1µM*,12.4%,-25.2,u,-4.5%
O=C(Oc1c(Br)cc([N+](=O)[O-])cc1Br)c1cccnc1,41.9%,-72.3%,0.1%,-18.8,-29.8%,u
CCn1c(C)nc2cc(C(=O)NNC(=S)Nc3ccc(Cl)cc3)ccc21,u,-2.2%,7.5%,3.5,11.3%,u
O=C(c1ccc(CS(=O)(=O)c2ccc(Br)cc2)o1)N1CCN(c2ccccn2)CC1,23.9%,-0.4%,-7.2%,16.4,18.4µM*,-1.4%
O=C(NC(=S)N1CCCCC1c1cccnc1)c1ccc(Br)cc1 (configuration not stated),0.501µM*,-9.6%,3.8%,-17.4,0.5%,1.26µM*
N#C/C(=C\c1ccccc1)C(=O)Nc1ccccn1,-27.9%,-14.9%,2.0%,-11.4,12.0%,-3.7%
COc1ccc(OCC(O)Cn2c(Nc3cccc(C)c3)nc3c2c(=O)n(C)c(=O)n3C)cc1 (configuration not stated),8.6%,-5.7%,-9.5%,-8.5,18.4µM*,-12.4%
CCCCCCCCCC(=O)N/N=C(\C)c1cccnc1,u,-10.5%,-16.1%,14.5,u,u
COC(=O)c1ccc(C(=O)OC)c(NC(=S)N2CCCCC2C)c1 (configuration not stated),15.8µM*,-19.4%,20.1%,-17.7,-2.0%,u
Cc1ccc(N(CC(=O)Nc2cc(C)cc(C)c2)S(=O)(=O)c2c(C)noc2C)cc1,-28.0%,-67.3%,0.1%,-27.8,-22.6%,11.2µM*
CCOC(=O)C(=CNc1cc(Cl)c(-c2ccco2)c(Cl)c1)C(=O)OCC,38.6%,-26.9%,-4.3%,37.5,20.6µM*,5.7%
SMILES,RORgamma inh,BRCA1 expr act,p53 reactivation,Giardia kill,ELG1 repair inh,VP16 counter
O=C(C1=C[C@H](c2ccc3c(c2)OCO3)C[C@H](OCc2ccc(CO)cc2)O1)N1CCCCCCC1,14.1µM*,2.4%,-5.4%,13.0,-14.9%,-28.5%
OCCN1CCN(CC(O)COc2ccc(-c3ccccc3)cc2)CC1 (configuration not stated),5.4%,u,13.6%,23.6,u,-1.0%
C=CCNC(=O)CCCc1ccccc1,16.9%,16.7%,9.1%,-1.0,u,4.6%
CCC(C)(C)NC(=O)C(c1ccc(O)cc1)N(CCOC)C(=O)CCC(=O)Nc1nccs1 (configuration not stated),-0.2%,0.6%,0.3%,11.3,6.8%,-6.4%
CCCn1c2ccccc2c2cnn(CC(=O)OC)c(=O)c21,3.1%,-11.8%,-7.1%,-2.4,10.6%,7.7%
COc1ccc(CNc2cc(C)nc3ncnn23)c(OC)c1,-22.9%,-92.1%,-1.8%,-3.8,u,11.2µM*
C=C1C(=O)C=C2CN(C(=O)c3ccccc3)[C@@](Cc3ccc(F)cc3)(C(=O)OC)[C@@H]12,3.16µM*,-80.5%,-29.4%,u,2.91µM*,1.41µM*
CC(C)C1Cc2[nH]c(=O)c(C(=O)O)cc2CO1 (configuration not stated),14.3%,8.91µM*,u,-5.6,13.5%,-3.3%
CCOC(=O)CS(=O)(=O)c1nc(-c2ccc(F)cc2)cc(C(F)(F)F)n1,5.62µM*,-94.6%,-39.3%,2.6,u,5.01µM*
CCN(CC)C(=O)Cn1cc(S(=O)(=O)CC(=O)Nc2cc(OC)ccc2OC)c2ccccc21,1.2%,-23.1%,-2.4%,-14.4,-4.7%,-10.2%
Cc1ccc(C)c(N2CCN(S(=O)(=O)c3c(C)noc3C)CC2)c1,-15.2%,-2.6%,-0.8%,7.6,-1.9%,-6.4%
CCNc1nc(NCC)n2c(SC(C(=O)Nc3cc(C)ccc3OC)c3ccccc3)nnc2n1 (configuration not stated),31.4%,-73.4%,-14.1%,3.6,23.1µM*,-2.1%
Cc1ccc(C(=O)Nn2cnnc2)c(Cl)c1,-3.0%,-9.2%,x,17.6,-0.1%,-1.8%
Cc1cccc(NNC(=O)C(=O)NNc2cccc(C)c2)c1,10.9%,-26.0%,-6.6%,4.5,6.51µM*,7.1%
CCNC1(C#N)CCN(Cc2ccccc2)CC1,x,-2.5%,x,4.9,x,x
COc1ccccc1S(=O)(=O)Cc1ccc(C(=O)N2CCN(c3cccc(Cl)c3)CC2)o1,-47.3%,-77.3%,u,6.0,11.6µM*,-5.5%
CCOc1ccc(-c2n[nH]c(=S)n2Cc2ccccc2)cc1,6.31µM*,-6.1%,-27.0%,-1.3,4.8%,5.62µM*
Cc1cccc(NC(=S)N2CCCC2)c1,-19.8%,31.6%,7.7%,4.1,0.0%,-1.3%
